Experimental findings from PubChem BioAssay (Tox21) are described below.

Inconclusive results are not listed. Some compounds were tested as several samples or in several runs, with calls that do not always agree. Active and inactive are the calls of the source. Unless noted, calls follow the shape of the full dose curve.

The nature of assay [1]: Nuclear factor erythroid 2-related factor 2/antioxidant responsive element (Nrf2/ARE) small molecule agonists: qHTS cell viability counter screen in human keratinocytes (AID 1919968; active = well fitted curve in the direction sought with a large enough effect in the repeat runs; an effect the other way counts as inactive or inconclusive; also: nearly all actives have a fitted effect of over 55% in size; also: potency is read from the fitted curve at half-maximal effect). The method, boiled down: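 Seed 1,500 KeratinoSens cells per well, then incubate 5 h at 37 C/5% CO2. Add compounds in DMSO and incubate 23 h. Add CellTiter-Fluor, wait 1 h and read fluorescence.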
A general note: Quantitative high-throughput screening tests each substance at several concentrations.

Assay [2] has as its target KiSS-1 receptor (Homo sapiens) (UniProt Q969F8). As to the kind of experiment: Human kisspeptin (KISS1R) small molecule agonists, calcium flux assay in KISS1R-HEK293 cells (AID 1920064; active = well fitted curve in the direction sought with a large enough effect in the repeat runs; an effect the other way counts as inactive or inconclusive). The method, boiled down:
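Cells plated and incubated 18 h; dye added, 1 h at 37 C; compounds in DMSO pinned in; signal read at 480/540 nm every second for 3 min. Each compound tested at 15 concentrations in triplicate.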

A short description of assay [3]: G protein-coupled receptor (GPCR) small molecule agonists, calcium flux assay: HEK293 wild type cell line counter screen (AID 1920065). The method, boiled down:
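Counter-screen of the Tox21 10K library for non-specific calcium release: dye-loaded cells received compounds in DMSO and were monitored by kinetic fluorescence (480/540 nm, 3 min). Fifteen concentrations, run in triplicate.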
A general note: A change in cytosolic calcium serves as a functional read-out for many receptors and channels.

Assay [4] can be described thus: p53 small molecule agonists, cell-based qHTS assay with human liver microsomes: qHTS cell viability counter screen (AID 1963579). Also: nearly all actives have a fitted effect of over 45% in size. The method, boiled down:
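Metabolic activation used human liver microsomes and NADPH, both 0.5 mg/mL final, over 16 hours at 37 C on p53RE-bla cells (4,000/well). Cytotoxicity measured by CellTiter-Glo luminescence, 30 min at room temperature.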

A short description of assay [5]: p53 small molecule agonists, cell-based qHTS assay with rat liver microsomes: qHTS cell viability counter screen (AID 1963580). Also: nearly all actives have a fitted effect of over 45% in size. The method, boiled down:
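Viability is assessed in parallel with the p53 reporter read: HCT-116 p53RE-bla cells receive compounds plus rat microsomes and NADPH (0.5 mg/mL final apiece), incubate 16 h at 37 C, and then CellTiter-Glo luminescence is recorded.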

Assay [6] in a line: p53 small molecule agonists, cell-based qHTS assay: qHTS cell viability counter screen (AID 1963581). Also: nearly all actives have a fitted effect of over 45% in size. The method, boiled down:
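Cells: HCT-116 with p53 response element-driven beta-lactamase. Treatment: 16 h, 37 C, compounds in DMSO. Read: CellTiter-Glo luminescence after 30 min RT.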

Assay [7] can be described thus: p53 small molecule agonists, cell-based qHTS assay (AID 1963582; active = well fitted activation curve with a large enough effect in the signal ratio in the repeat runs, not every such curve was filed as active; the % refers to the signal ratio). The method, boiled down:
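Quantitative HTS in p53RE-bla cells: after a 5 h settling period, compounds delivered in DMSO were left on cells for 16 h at 37 C, and reporter induction was measured as fluorescence following 2 h substrate loading.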

The target of assay [8] is 5-hydroxytryptamine receptor 2A (Homo sapiens) (UniProt P28223). As to the kind of experiment: 5-hydroxytryptamine receptor 2A (HTR2A) small molecule agonists, cell-based qHTS assay (AID 1963587). Also: nearly all actives have a fitted effect of over 30% in size. The method, boiled down: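 CHO cells stably expressing human HTR2A, plated 18 h, loaded with calcium dye 1 h at 37 C. Agonist mode: compounds added and intracellular calcium fluorescence recorded kinetically for 2 min at 1 sec intervals.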
5-hydroxytryptamine receptor 2A (Homo sapiens), sequence (P28223 whole entry, looked up): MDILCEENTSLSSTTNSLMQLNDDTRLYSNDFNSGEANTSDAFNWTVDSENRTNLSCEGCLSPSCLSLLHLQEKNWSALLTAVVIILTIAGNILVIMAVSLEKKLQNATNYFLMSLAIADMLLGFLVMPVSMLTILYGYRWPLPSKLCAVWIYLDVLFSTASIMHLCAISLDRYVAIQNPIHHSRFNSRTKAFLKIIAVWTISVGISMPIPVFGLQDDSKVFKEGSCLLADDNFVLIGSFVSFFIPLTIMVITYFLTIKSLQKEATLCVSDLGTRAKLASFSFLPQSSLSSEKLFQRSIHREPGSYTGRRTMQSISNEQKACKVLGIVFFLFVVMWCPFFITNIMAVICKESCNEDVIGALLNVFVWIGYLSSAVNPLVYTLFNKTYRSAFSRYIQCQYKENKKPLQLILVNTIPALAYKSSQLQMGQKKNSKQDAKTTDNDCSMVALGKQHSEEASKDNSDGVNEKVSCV

Assay [9] addresses Muscarinic acetylcholine receptor M1 (Homo sapiens) (UniProt P11229). As to the kind of experiment: Cholinergic receptor muscarinic 1 (CHRM1) small molecule agonists, cell-based qHTS assay (AID 1963589). Also: nearly all actives have a fitted effect of over 35% in size. The method, boiled down: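 Agonist-mode qHTS in CHO cells stably carrying human muscarinic M1. Intracellular calcium is tracked by fluorescence every second after compound transfer; each compound runs at 15 concentrations in three independent runs.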

Assay [10] can be described thus: cAMP Responsive Elements (CRE) small molecule agonists, cell-based qHTS assay (AID 1963590). The method, boiled down: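 Agonist mode qHTS in CRE-bla HEK 293T cells: compounds dosed from DMSO for 3 h at 37 C/5% CO2, followed by LiveBLAzer B/G FRET substrate for 2 h at room temperature.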
A short description of assay [11]: cAMP Responsive Elements (CRE) small molecule antagonists, cell-based qHTS assay (AID 1963591; active = well fitted inhibition curve with a large enough effect in the signal ratio in the repeat runs, not every such curve was filed as active; the % refers to the signal ratio). The method, boiled down: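 Antagonist mode: test compounds are co-incubated with the adenylyl cyclase activator NKH477 (0.25 uM final) on CRE-bla HEK293T cells for 3 h at 37 °C, followed by LiveBLAzer substrate loading.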
Assay [12] deals with Beta-2 adrenergic receptor (Homo sapiens) (UniProt P07550). As to the kind of experiment: Adrenergic beta2 receptor (ADRB2) small molecule antagonists, cell-based qHTS assay (AID 1963592). Also: series mostly up to about 92 µM; nearly all actives have a fitted effect of over 50% in size. The method, boiled down:
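Cells (CHO, stable ADRB2 overexpression) incubated 18-20hr at 37C; compounds added from DMSO; agonist mix (1nM isoproterenol, 100uM IBMX, 25uM Ro-20-1724) added; 0.5hr RT; d2-cAMP and anti-cAMP-cryptate added; 1hr RT; 665/615 nm read.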

For assay [13] the target is unchanged. As to the kind of experiment: Adrenergic beta2 receptor (ADRB2) small molecule agonists, cell-based qHTS assay (AID 1963593).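 Also: CHO cells stably overexpressing human ADRB2.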 The method, boiled down: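 CHO cells stably over-expressing ADRB2 were plated overnight at 37C, then dosed with compounds plus a stimulation mix containing 100uM IBMX and 25uM Ro-20-1724 for 0.5hr at room temperature. cAMP was measured by HTRF competition, 1hr.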

For assay [14], the target named is D(2) dopamine receptor (Homo sapiens) (UniProt P14416). As to the kind of experiment: Dopamine D2 receptor (DRD2) small molecule agonists, cell-based qHTS assay (AID 1963594). Also: nearly all actives have a fitted effect of over 35% in size. The method, boiled down:
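HEK293 cells stably expressing human DRD2, pre-treated with PDE inhibitor Ro20-1724 (0.1 mM final) and compound 10 min at room temperature, then stimulated with NKH477 (200nM […]) for 30 min. cAMP read by HTRF (665/620 nm).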

Assay [15] shares this target. The assay can be described thus: Dopamine D2 receptor (DRD2) small molecule antagonists, cell-based qHTS assay (AID 1963595; active = well fitted inhibition curve with a large enough effect in the signal ratio in the repeat runs, with a control signal flat; the % refers to the signal ratio). The method, boiled down: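 HTRF cAMP read-out at 665 and 620 nm emission (340 nm excitation). Antagonist mode: compounds were tested against 12 nM quinpirole in DRD2-HEK293 cells, with 200 nM NKH477 raising cAMP and 0.1 mM Ro20-1724 blocking its breakdown.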

A short description of assay [16]: p53 small molecule agonists, cell-based qHTS assay with human liver microsomes (AID 1963577).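 Also: p53 response element beta-lactamase reporter cells with liver microsomes plus NADPH.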 The method, boiled down: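 With metabolic activation: human liver microsomes (0.5 mg/mL final) plus NADPH (0.5 mg/mL final) added alongside compounds to p53RE-bla cells; 16 h 37 C exposure; beta-lactamase read by LiveBLAzer fluorescence.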
The nature of assay [17]: p53 small molecule agonists, cell-based qHTS assay with rat liver microsomes (AID 1963578). The method, boiled down:
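Metabolic activation by rat liver microsomes and NADPH, each 0.5 mg/mL final, added right after compounds to p53RE-bla reporter cells (4,000/well, plated 5 h earlier). 16 h at 37 C, then LiveBLAzer substrate for 2 h at room temperature in the dark; fluorescence read-out.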

Assay [18] concerns the target 5-hydroxytryptamine receptor 2A (Homo sapiens) (UniProt P28223). The assay can be described thus: 5-hydroxytryptamine receptor 2A (HTR2A) small molecule antagonists, cell-based qHTS assay (AID 1963586). Also: nearly all actives have a fitted effect of over 45% in size. The method, boiled down: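 Antagonist-mode intracellular calcium assay: DOI (4 nM) added after 5 min compound pre-incubation at room temperature to dye-loaded HTR2A-CHO cells. Fluorescence followed for 3 min, sampled every second.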

Assay [19] addresses Muscarinic acetylcholine receptor M1 (Homo sapiens) (UniProt P11229). As to the kind of experiment: Cholinergic receptor muscarinic 1 (CHRM1) small molecule antagonists, cell-based qHTS assay (AID 1963588). Also: nearly all actives have a fitted effect of over 40% in size. The method, boiled down:
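CHRM1-CHO calcium-flux assay, antagonist mode. Cells were seeded 18 h, dye-loaded 1 h at 37 C and given compound for 5 min at RT, then acetylcholine was added at 50nM. FDSS fluorescence was read 3 min; 15 concentrations, three runs.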
% is scaled to controls: 0 for no effect and ±100 for the full control effect.

D(2) dopamine receptor (Homo sapiens), sequence (P14416 whole entry, looked up): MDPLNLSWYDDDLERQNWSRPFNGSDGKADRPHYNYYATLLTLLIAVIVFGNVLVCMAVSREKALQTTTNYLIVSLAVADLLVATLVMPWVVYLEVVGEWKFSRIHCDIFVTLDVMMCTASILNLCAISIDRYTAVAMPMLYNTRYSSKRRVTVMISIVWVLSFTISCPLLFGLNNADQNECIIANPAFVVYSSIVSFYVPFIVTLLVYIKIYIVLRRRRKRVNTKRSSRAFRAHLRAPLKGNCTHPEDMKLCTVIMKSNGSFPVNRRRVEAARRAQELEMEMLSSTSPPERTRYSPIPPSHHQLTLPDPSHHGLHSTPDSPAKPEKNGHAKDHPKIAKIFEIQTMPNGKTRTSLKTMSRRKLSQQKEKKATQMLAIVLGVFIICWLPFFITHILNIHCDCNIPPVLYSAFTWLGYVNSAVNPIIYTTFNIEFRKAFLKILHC
Beta-2 adrenergic receptor (Homo sapiens), sequence (P07550 whole entry, looked up): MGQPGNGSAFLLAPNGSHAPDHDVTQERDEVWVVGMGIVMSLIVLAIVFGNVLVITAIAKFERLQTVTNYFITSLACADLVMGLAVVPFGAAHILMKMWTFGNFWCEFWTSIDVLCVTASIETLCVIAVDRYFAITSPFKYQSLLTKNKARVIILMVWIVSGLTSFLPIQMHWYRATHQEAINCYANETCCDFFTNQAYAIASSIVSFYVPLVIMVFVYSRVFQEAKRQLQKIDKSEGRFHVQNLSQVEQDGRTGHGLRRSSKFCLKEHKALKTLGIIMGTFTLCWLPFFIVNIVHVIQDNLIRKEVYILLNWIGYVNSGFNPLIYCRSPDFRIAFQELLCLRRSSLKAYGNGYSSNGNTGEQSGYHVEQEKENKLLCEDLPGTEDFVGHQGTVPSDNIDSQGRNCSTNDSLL
KiSS-1 receptor (Homo sapiens), sequence (Q969F8 whole entry, looked up): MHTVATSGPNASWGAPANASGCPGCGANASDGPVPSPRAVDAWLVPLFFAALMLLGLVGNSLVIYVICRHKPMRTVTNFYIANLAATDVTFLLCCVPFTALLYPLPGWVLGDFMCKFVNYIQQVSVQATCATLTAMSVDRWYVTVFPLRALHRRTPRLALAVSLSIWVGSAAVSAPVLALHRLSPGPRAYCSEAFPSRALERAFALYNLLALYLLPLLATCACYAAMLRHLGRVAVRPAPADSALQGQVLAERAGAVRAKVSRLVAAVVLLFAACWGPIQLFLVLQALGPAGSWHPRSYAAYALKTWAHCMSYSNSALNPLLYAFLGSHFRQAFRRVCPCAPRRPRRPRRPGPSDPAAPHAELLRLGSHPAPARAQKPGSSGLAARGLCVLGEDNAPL
Muscarinic acetylcholine receptor M1 (Homo sapiens), sequence (P11229 whole entry, looked up): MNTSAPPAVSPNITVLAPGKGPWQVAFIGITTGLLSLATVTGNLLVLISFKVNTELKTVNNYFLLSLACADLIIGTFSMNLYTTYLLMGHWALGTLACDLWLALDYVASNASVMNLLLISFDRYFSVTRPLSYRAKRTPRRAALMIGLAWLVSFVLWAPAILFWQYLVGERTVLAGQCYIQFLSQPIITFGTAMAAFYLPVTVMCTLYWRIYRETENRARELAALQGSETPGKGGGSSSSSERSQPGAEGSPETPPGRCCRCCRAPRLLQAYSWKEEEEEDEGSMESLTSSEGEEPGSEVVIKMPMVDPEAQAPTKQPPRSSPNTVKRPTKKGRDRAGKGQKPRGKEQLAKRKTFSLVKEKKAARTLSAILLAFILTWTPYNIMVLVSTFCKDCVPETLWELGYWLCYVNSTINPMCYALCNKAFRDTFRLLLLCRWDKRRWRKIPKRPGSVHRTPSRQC

Take `CNC(=O)O/N=C/C(C)(C)SC`: the Potency entry in assay [1], in [2], in assay [3], in assay [4], in [5] and in assay [6] was “inactive” in each case. Further, the Potency entry in [7], in assay [8], in [9], in assay [10], in [11] and in assay [12] was “inactive” in each case. Besides, the Potency entry in [13], in assay [14] and in assay [15] was “inactive” each time.
As to `C[C@H]1CCCC(=O)CCC/C=C/c2cc(O)cc(O)c2C(=O)O1`, the Potency in assay [1] is 58.9 µM (active) and inactive. Also, the Potency result in assay [2], in assay [3], in assay [16], in assay [17], in assay [5] and in assay [6] was “inactive” throughout. Further, the Potency entry in [18], in assay [8], in assay [19], in assay [9], in assay [10] and in assay [12] was “inactive” throughout. In addition, the Potency result in [14] and in assay [15] was “inactive” in each case.
As to `O=C(Cl)C(Cl)Cl`, the Potency entry in assay [1], in assay [2], in [3], in [16], in assay [17] and in [4] was “inactive” in each case. Besides, the Potency result in [6], in assay [18], in [8], in [19], in [9] and in assay [10] was “inactive” throughout. For the same compound, the Potency result in [11], in assay [12], in assay [14] and in [15] was “inactive” in each case.
As to `CCCCCCCCCCCOC(=O)c1ccccc1C(=O)OCCCCCCCCCCC`, the Potency entry in assay [1], in [3], in assay [16], in assay [17], in assay [4] and in assay [5] was “inactive” throughout. Also, the Potency result in assay [6], in assay [7], in [18], in assay [8], in assay [19] and in assay [9] was “inactive” in each case. The Potency result in assay [10], in assay [11], in assay [13], in assay [14] and in assay [15] was “inactive” each time.
For the compound `CC1COC2(c3ccccc3Cl)c3cc(Cl)ccc3NC(=O)CN12` (stereo not given), the Potency result in assay [1], in assay [3], in [16], in assay [17], in [4] and in assay [5] was “inactive” each time. The Potency entry in [6], in assay [7], in assay [18], in assay [8], in assay [19] and in assay [9] was “inactive” throughout. In addition, the Potency result in [10], in assay [11], in [12] and in assay [15] was “inactive” each time.
Regarding `Cc1ccc(N)c(C)c1`, the Potency entry in assay [1], in [2], in [3], in assay [4], in [5] and in [6] was “inactive” each time. In addition, the Potency result in assay [18], in assay [19], in assay [9], in assay [10], in assay [11] and in [12] was “inactive” throughout. The Potency entry in assay [14] and in assay [15] was “inactive” in each case.
As to `CO[C@@H]1[C@H](OC(=O)NC(=O)CCl)CC[C@]2(CO2)[C@H]1[C@@]1(C)O[C@@H]1CC=C(C)C`, the activity change, negative = cytotoxicity was -2.18% [at 19 µM] (inactive) in assay [1], 1.12% [at 13.5 µM] (inactive) in assay [4], -0.0178% [at 13.5 µM] (inactive) in [5] and 4.01% [at 13.5 µM] (inactive) in [6]. Moreover, the activation in [2] is 0.453% [at 15.8 µM] (inactive); in assay [16], -1.53% [at 13.5 µM] (inactive); in [17], 1.99% [at 13.6 µM] (inactive); in assay [7], -1.88% [at 13.5 µM] (inactive); in [8], -4.56% [at 15.9 µM] (inactive); in [9], -0.344% [at 15.8 µM] (inactive). Besides, the activation was -1.17% [at 19 µM] (inactive) in [10], 4.33% [at 19 µM] (inactive) in [13] and 1.8% [at 19 µM] (inactive) in assay [14]. Moreover, the activity, negative = inhibition was -0.303% [at 12.7 µM] (inactive) in [18] and 56% [at 12.6 µM] (inactive) in assay [19]. For the same compound, the activity change, negative = inhibition in assay [12] was -3.1% [at 19 µM] (inactive); in [15], -0.406% [at 18.9 µM] (inactive).
